Screening data from PubChem BioAssay.
ABHD5 PLIN5 PPI: ABHD5-PLIN5 interaction inhibitors, primary screen, cell lysate, split luciferase complementation, luminescence; Perilipin-5 (Homo sapiens) + 1-acylglycerol-3-phosphate O-acyltransferase ABHD5 (Homo …; Split G. princeps luciferase complementation, 4 h; inhibition, % at 4 µM; 360,000 tested, 0.78% active; AID 602281, 2012;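 active = inhibition above the mean inhibition across every tested compound plus 3 SD, cut at about 22% in these data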
rCAG RNA binder: binders of r(CAG) RNA repeats, primary screen, biochemical, fluorescence; r(CAG) RNA repeat, TO-PRO-1 dye displacement fluorescence; inhibition, % at 3 µM; 370,000 tested, 1.3% active; AID 651821, 2012;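 active = inhibition above the plate cutoff, the mean of all test compounds on that plate plus 3 SD, cut at about 35% in these data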;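 note: higher means more dye released from RNA so lower well fluorescence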
LEDGF integ inh: blockers of LEDGF/p75-dependent integrase strand transfer – biochemical, TR-FRET, high throughput, primary screen; AID 743269, 2014; TR-FRET IN-LEDGF/p75 DNA integration, Eu/Cy5; HIV-1 integrase (with human LEDGF/p75); inhibition, % at 3.7 µM; 370,000 tested, 0.64% active;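 active = inhibition above the screen-wide mean plus 3 SD, cut at about 13% in these data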;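 note: signal is the Cy5 over europium emission ratio at 671 and 618 nm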
MBD2 DNA inh: inhibitors of MBD2 binding to methylated DNA, primary screen, biochemical, TR-FRET, DNA-binding domain, human; Methyl-CpG-binding domain protein 2 (Homo sapiens), Q9UBB5; MBD2 binding to methylated oligonucleotide; inhibition, % at 4.4 µM; 370,000 tested, 0.31% active; AID 686964, 2013; in the data active = inhibition above about 13%
PRMT1 inh: PRMT1 methyltransferase inhibitors, primary screen, biochemical, fluorescence polarization; recombinant PRMT1, activity-based probe fluorescence polarization; inhibition, % at 2.79 µM; 370,000 tested, 1.3% active;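 active = inhibition above about 21% made by adding two undisclosed values, limit read from the data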
UHRF1 binding: UHRF1 methylated DNA binding inhibitors, primary screen, counter-screen for MBD2 inhibitor project, biochemical, TR-FRET, human UHRF1, single concentration. E3 ubiquitin-protein ligase UHRF1 (Homo sapiens), Q96T88. UHRF1 binding to methylated oligo. inhibition, % at 4.4 µM. 370,000 tested, 0.75% active. AID 687016, 2013; in the data active = inhibition above about 21%;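 note: UHRF1 SRA domain binding a hemimethylated CpG hairpin DNA probe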
Target sequence (Q96T88 whole entry, looked up, the tested form may be a part): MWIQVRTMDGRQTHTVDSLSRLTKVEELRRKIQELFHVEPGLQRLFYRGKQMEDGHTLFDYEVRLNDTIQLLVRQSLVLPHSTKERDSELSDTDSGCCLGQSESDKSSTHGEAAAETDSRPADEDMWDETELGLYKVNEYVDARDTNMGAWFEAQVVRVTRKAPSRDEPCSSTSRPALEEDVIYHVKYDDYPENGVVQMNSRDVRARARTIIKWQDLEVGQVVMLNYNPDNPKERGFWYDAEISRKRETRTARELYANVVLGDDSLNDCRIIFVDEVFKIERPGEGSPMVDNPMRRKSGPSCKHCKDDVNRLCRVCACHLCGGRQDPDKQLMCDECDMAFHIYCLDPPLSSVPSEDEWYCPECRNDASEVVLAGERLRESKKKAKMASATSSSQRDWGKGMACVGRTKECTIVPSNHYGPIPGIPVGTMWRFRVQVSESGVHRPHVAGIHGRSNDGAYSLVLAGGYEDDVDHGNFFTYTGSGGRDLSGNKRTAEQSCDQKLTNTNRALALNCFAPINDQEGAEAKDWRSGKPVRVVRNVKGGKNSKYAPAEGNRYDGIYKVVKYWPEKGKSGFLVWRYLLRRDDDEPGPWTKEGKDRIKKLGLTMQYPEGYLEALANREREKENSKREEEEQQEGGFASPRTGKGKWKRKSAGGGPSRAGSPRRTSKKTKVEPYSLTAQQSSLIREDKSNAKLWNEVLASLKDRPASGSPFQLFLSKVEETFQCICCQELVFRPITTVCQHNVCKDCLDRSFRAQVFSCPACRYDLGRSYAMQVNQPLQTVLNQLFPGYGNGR
rCAG binder conf: small molecules binding CAG repeat RNA – biochemical, fluorescence, confirmation. shares compounds with rCAG RNA binder. inhibition, % at 3 µM. r(CAG) RNA repeat, TO-PRO-1 dye displacement fluorescence. 4,300 tested, 70% active. AID 652065, 2013;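 active = inhibition above a per-plate cutoff, the mean inhibition of sample wells plus 3 SD, cut at about 35% in these data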;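 note: loss of TO-PRO-1 fluorescence as compound displaces dye from 1x1 AA loop RNA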
DNA CAG counter: displacement of TO-PRO-1 from CAG DNA duplex, counter-screen for rCAG RNA repeat binder project, biochemical, fluorescence, TO-PRO-1 dye, d(CAG) DNA oligo. shares compounds with rCAG RNA binder. d(CAG) DNA oligo TO-PRO-1 dye displacement. 4,300 tested, 94% active. inhibition, % at 3 µM;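 active = inhibition above its plate's cutoff, the mean test-well inhibition plus 3 SD, cut at about 4.8% in these data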;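 note: hits displace the dye from DNA and so lower well fluorescence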
Hits are given with their value. Most compounds without a hit are left out; they make up all but 4.1% or so of the library.

O=C1OC(Nc2ncccn2)c2ccccc21 (configuration not stated) was read as ABHD5 PLIN5 PPI inactive, rCAG RNA binder inactive, LEDGF integ inh inactive, MBD2 DNA inh inactive, PRMT1 inh inactive and UHRF1 binding inactive.
O=C(CSc1ccc(Br)c2cccc(Cl)c12)Nc1ccc(S(=O)(=O)Nc2nccs2)cc1 was read as ABHD5 PLIN5 PPI inactive, rCAG RNA binder 76.9, LEDGF integ inh inactive, MBD2 DNA inh inactive, PRMT1 inh inactive, UHRF1 binding inactive, rCAG binder conf 74.9 and DNA CAG counter 43.2.
CCCC[C@H]1C2CC(OC(=O)NCCCc3ccccc3)C(C2)[C@H]2CCCCN21 (some centres not stated) was read as rCAG RNA binder inactive, LEDGF integ inh inactive, MBD2 DNA inh inactive, PRMT1 inh inactive and UHRF1 binding inactive.
O=C1CSC(c2cn(-c3ccccc3)nc2-c2cc3ccccc3oc2=O)N1Cc1ccccc1 (configuration not stated) was read as ABHD5 PLIN5 PPI inactive, rCAG RNA binder inactive, LEDGF integ inh inactive, MBD2 DNA inh inactive, PRMT1 inh inactive and UHRF1 binding inactive.
`CC1=NN(c2ccc(C(=O)O)cc2)C(=O)/C1=C\c1ccc(OC(=O)c2cccs2)cc1` gave ABHD5 PLIN5 PPI inactive, rCAG RNA binder 44.6, LEDGF integ inh inactive, MBD2 DNA inh inactive, PRMT1 inh inactive, UHRF1 binding inactive, rCAG binder conf 52.2 and DNA CAG counter 18.0.
Screening CCOC(=O)c1ccc2ncc(C(=O)OCC)c(NCc3ccco3)c2c1 returned ABHD5 PLIN5 PPI inactive, rCAG RNA binder inactive, LEDGF integ inh inactive, MBD2 DNA inh inactive, PRMT1 inh inactive and UHRF1 binding inactive.
`CCCCC[C@@H]1C=C(C(=O)O)[C@H](c2ccc(OC)c(OC)c2)N1S(=O)(=O)c1ccc(C)cc1` gave ABHD5 PLIN5 PPI inactive, rCAG RNA binder 50, LEDGF integ inh inactive, MBD2 DNA inh inactive, PRMT1 inh inactive, UHRF1 binding inactive, rCAG binder conf 44 and DNA CAG counter 14.
Screening CCCCN(C)S(=O)(=O)c1ccc(C(=O)Nc2nnc(-c3ccco3)o2)cc1 returned ABHD5 PLIN5 PPI inactive, rCAG RNA binder 37, LEDGF integ inh inactive, MBD2 DNA inh inactive, PRMT1 inh inactive, UHRF1 binding inactive, rCAG binder conf inactive and DNA CAG counter 8.2.
Screening COC(=O)/C=C1\OC(C)c2ccccc21 (configuration not stated) returned rCAG RNA binder inactive, LEDGF integ inh inactive, MBD2 DNA inh inactive, PRMT1 inh inactive and UHRF1 binding inactive.
Screening O=C(c1ccncc1)N1CC[C@H]2[C@H](CCCN2Cc2ccccc2)C1 returned rCAG RNA binder inactive, LEDGF integ inh inactive, MBD2 DNA inh inactive, PRMT1 inh inactive and UHRF1 binding inactive.
Screening O=C(Cc1ccccc1)Nc1ccc(S(=O)(=O)N2CCOCC2)cc1 returned ABHD5 PLIN5 PPI inactive, rCAG RNA binder inactive, LEDGF integ inh inactive, MBD2 DNA inh inactive, PRMT1 inh inactive and UHRF1 binding inactive.
For O=C(NCC1CCN(C(=O)C(=O)c2cccs2)CC1)c1cccnc1 the results were rCAG RNA binder inactive, LEDGF integ inh inactive, MBD2 DNA inh inactive, PRMT1 inh inactive and UHRF1 binding inactive.
Screening Nc1nc(SCC(=O)Nc2cccc([N+](=O)[O-])c2)n[nH]1 returned ABHD5 PLIN5 PPI inactive, rCAG RNA binder inactive, LEDGF integ inh inactive, MBD2 DNA inh inactive, PRMT1 inh inactive and UHRF1 binding inactive.
